Experimental findings from PubChem BioAssay (NCI) are described below.

Each structure is given as a SMILES string. The panel holds about 83,000 compounds, 20% with a hit somewhere; the sample as a whole holds those more often.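 Testing used 96-well plates and a 48-hour single-concentration exposure. Example: -40 means 40% of the starting cells died.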 Values without a mark were called inactive. Active and inactive are the calls of the source.

The assay concerns OVCAR-4 ovarian. The experiment in a line: NCI-60 one-dose screen, 48 h (100 = growth as untreated, 0 = no growth, -100 = all killed). Particulars: 10 µM unless noted. The method, then: Growth inhibition of the OVCAR-4 human tumor cell line is measured as a screen for anti-cancer activity. Cells are grown in 96 well plates and exposed to the test compound for 48 hours. Compounds are tested at a single concentration, which is 10^-5 M for most compounds. The reported endpoint is percent growth (GI% or GIPRCNT), where numbers from 0 - 100% represent growth inhibition, and numbers from -100% - 0 represent cell death. For example, a value of 40 represents 60% growth inhibition. A value of 0 means no net growth occurred over the course of the experiment. A value of -40 indicates 40% of cells at the beginning of the experiment died by the end of the experiment. A value of -100 means all cells are dead at the end of the experiment.
NCI-60 Human Tumor Cell Lines Screen was performed using the standard one-dose NCI protocol, which is described in more detail at https://dtp.cancer.gov/discovery_development/nci-60/default.htm.
Compounds with GIPRCNT values below 10 were considered active. Activity score was based on GIPRCNT using the following formula: […]
Score is 0 for GIPRCNT values of 100 or above, 50 for GIPRCNT values of 0, and 100 for GIPRCNT values of -100.
Regarding `CC(=O)OCC1OC(n2cnc3c(=S)nc(N)[nH]c32)C(OC(C)=O)C1OC(C)=O` (stereo not given), the growth was 82.5%.
To `O=C(c1ccccc1)c1ccc(-c2ccc(O)cc2)cc1` belongs 45.6%; to `Oc1cc2ccccc2c(-c2c(O)c(O)cc3ccccc23)c1O`, 27.3%.
For the molecule `Nc1ncnc(Nc2ccccc2)n1`, the growth was 109%.
For `CC(CO)(CO)C(=O)O`, the growth is 105%.
`CCNc1ncnc2[nH]ncc12`: the growth is 108%.
With `CC(=O)NC(O)C(Cl)Cl` (stereo not given), the growth was 97.5%.
Take `O=C(O)C1CCCN1C(=O)OCc1ccccc1` (stereo not given): the growth was 122%.
For `Cc1onc(-c2c(F)cccc2Cl)c1-c1ncc(-c2ccc(Br)cc2)o1`, the growth is 48%.
With `CCOc1ccc2c(c1)c(C)cc(C)[n+]2CC` the figure was 58.8%; with `O=C(N/N=C\c1ccc(Cl)cc1Cl)c1ccncc1`, 106%; with `COc1cc(OC)c(NC(=O)C(Sc2nc(C)cc(C)c2C#N)c2ccccc2)cc1Cl` (stereo not given), 105%.
As for `C=C1C(=O)C2CCN1CC2`, the growth is 101%.
With `CCN(Cc1ccc(Cl)c(Cl)c1)c1ccc2nc(N)nc(N)c2c1C`, the growth was -88.2% (active).
`C=CCNC(=S)N/C=C(/C(=O)c1ccccc1)c1ccccc1`: the growth was 110%.
With `C=CC(=O)OC1CCC(C(C)(C)CC)CC1` (stereo not given) the figure was 105%.
`COc1ccc(NNS(=O)(=O)O)cc1`: the growth was 111%.
Regarding `Cc1[nH]n(-c2ccccc2)c(=O)c1C=NC(=S)C(N)=S`, the growth was 104%.
For `C=CCc1cc(OC)c(O)c(OC)c1`, the growth was 102%.
For `CC(=O)NC(CCC(=O)c1ccccc1)C(=O)O` (stereo not given), the growth was 100%.
Consider `C=CCS(C)(=O)=O`, for which the growth is 113%.
Turning to `OCC1OC(n2ccc3c2ncn2ncnc32)C(O)C1O` (stereo not given), the growth is 53.3%.
On to `CC(C)Sc1ncnc2nc[nH]c12`, for which the growth is 115%.
Take `Nc1ccn(C2CC(N)C(CO)O2)c(=O)n1` (stereo not given): the growth is 86.7%.
For `O=S(=O)(OCCOS(=O)(=O)c1ccccc1)c1ccccc1`, the growth was 101%.
For `Cc1ccc(S(N)(=O)=O)cc1Cl`, the growth is 115%.
For the molecule `CCOC(=O)CNC`, the growth was 96.5%.
`CCCCCCCCCCCCCCCCCC(=O)NCCNC(=O)CCCCCCCCCCCCCCCCC`: the growth was 95%.
With `CCN(CC)CCN1CNC(=S)NC1`, the growth was 109%.
Take `Cc1ccccc1NC(=O)Oc1ccc(Cl)cc1C(=O)c1ccccc1`: the growth was 102%.
To `O=C1NC(=O)C(c2ccccc2)O1` (stereo not given) belongs 98.2%; to `C/C(O)=C(/C=N/C(=S)Nc1ccccc1)C(=O)Nc1ccccc1C`, 83%.
For `CCOC(=O)C(COS(C)(=O)=O)(COS(C)(=O)=O)C(=O)OCC`, the growth is 107%.
Take `O=[N+]([O-])c1ccc(-c2nc(N(CCO)CCO)c3ccccc3n2)o1`: the growth is -25.7% (active).
Turning to `O=Cc1ccc(Cl)c(Cl)c1`, the growth was 95.8%.
To `CC(=O)NNC(=S)N/C=C/c1c(C)ccc([N+](=O)[O-])c1[N+](=O)[O-]` belongs 106%; to `Cc1ccc(NC(=S)N2CCOCC2)cc1C`, 102%.
In the case of `COc1nc2ccccc2s1`, the growth was 118%.
To `O=C(O)Cc1ccc(Cl)cc1` belongs 107%.
Take `Cc1c(Cl)cccc1N=C=S`: the growth is 87.4%.
